Screening data: PubChem BioAssay, National Center for Advancing Translational Sciences (NCATS)
In the library only some 7.5% were active in any assay of this set; here they are far more common.
FLuc counter = inhibits or activates purified firefly luciferase, miR-21 counter-screen | P08659 | purified FLuc, Km substrates, luminescence inhibition | Potency, µM (highest dose often 57.5 µM), actives largely listed as inhibitors | 6.9% of 360,000 active | AID 588342; further: nearly all actives have a fitted effect of over 55% in size
Target sequence (P08659 whole entry, looked up): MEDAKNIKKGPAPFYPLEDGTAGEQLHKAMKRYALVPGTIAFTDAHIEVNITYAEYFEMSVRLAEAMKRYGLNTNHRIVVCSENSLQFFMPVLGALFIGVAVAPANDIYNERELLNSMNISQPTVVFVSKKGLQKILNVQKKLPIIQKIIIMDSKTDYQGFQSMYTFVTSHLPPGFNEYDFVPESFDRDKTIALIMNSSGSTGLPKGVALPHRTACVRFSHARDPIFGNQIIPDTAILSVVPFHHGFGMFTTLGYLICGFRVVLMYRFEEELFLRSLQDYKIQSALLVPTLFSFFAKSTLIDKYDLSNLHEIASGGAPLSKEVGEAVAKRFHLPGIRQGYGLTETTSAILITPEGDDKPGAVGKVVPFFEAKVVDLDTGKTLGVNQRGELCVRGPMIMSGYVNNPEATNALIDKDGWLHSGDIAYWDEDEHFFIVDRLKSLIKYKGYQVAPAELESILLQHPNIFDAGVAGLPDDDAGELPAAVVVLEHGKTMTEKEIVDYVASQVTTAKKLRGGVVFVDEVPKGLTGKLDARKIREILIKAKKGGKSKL
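Biochemical qHTS of compounds, final roughly 60 µM downward over six points, against 10 nM purified firefly luciferase using Km concentrations of substrates (10 uM D-luciferin, 10 uM ATP) in Tris acetate pH 7.5 buffer; luminescence output.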
Rab9 prom act = activators of Rab9 promoter; Huh7 Rab9 promoter-luciferase reporter, luminescence, 24 h; Potency, µM (series often up to 9.22 µM), hits mostly activators; 2.8% of 320,000 active; AID 485297; further: nearly all actives have a fitted effect of over 60% in size
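Cells were plated at 1500 per well in reduced-serum medium with 10% FBS and left 2 h. Compound in DMSO was then added for 24 h at 37 °C. Reporter signal was read by luminescence after 10 min with luciferase detection reagent.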
NPC1 prom act = activators of NPC1 promoter; Huh7 NPC1 promoter luciferase reporter, 24 h; AID 485313; Potency, µM (top dose mostly 9.22 µM), usual class: activators; 2.4% of 320,000 active; further: nearly all actives have a fitted effect of over 60% in size
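Stable NPC1-promoter luciferase Huh7 line; cpd (DMSO) 24 h, 37 °C, 5% CO2; Amplite luciferase reagent 10 min RT; luminescence readout. qHTS format.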
SMN2 splice enh = enhancers of SMN2 splice variant expression; HEK293 SMN2-luciferase splicing reporter, luminescence, 30-36 h; Potency, µM (titrated, usually from 46.1 µM), actives largely listed as activators; 2.8% of 210,000 active; AID 1458; further: nearly all actives have a fitted effect of over 55% in size
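qHTS luciferase splicing reporter: luminescence rises when SMN2 exon 7 is included in transfected HEK293 cells. Compound exposure lasted 30-36 h at 37C, with 4.5 mM final sodium butyrate as control, followed by a ONE-Glo read.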
ELG1 genotoxic = genotoxicity induction in ELG1-luciferase HEK293T cells; HEK293T ELG1-luciferase reporter, luminescence, 16 h; Potency, µM (series often up to 46 µM), usual class: activators; 1.3% of 330,000 active; AID 504466; further: nearly all actives have a fitted effect of over 60% in size
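HEK293T cells expressing luciferase-tagged ELG1 were treated with compound or DMSO for 16 hr at 37°C. Luciferase activity was then read after 30 min with ONE-Glo at room temperature; rising signal flags genetic stress.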
Numbers stand for hits; [ ] = dose if it differs, or a comment. The call rests on the fitted dose curve; in most records, active means well fitted curve in the direction sought with a large enough effect; inconclusive means small, poorly fitted or top-dose-only effect, or another doubt; inactive means no such curve, though single readings can be large; an effect the other way counts as inactive or inconclusive.

O=c1c2ccccc2ncn1CCCCOc1ccc(Br)cc1 was read as FLuc counter inactive, Rab9 prom act inactive, NPC1 prom act inactive, SMN2 splice enh inactive and ELG1 genotoxic inactive.
Screening CCCc1[nH]nc2c1C1(CCN(C(=O)OCc3ccccc3)CC1)C(C#N)=C(N)O2 returned FLuc counter inactive, Rab9 prom act inactive, NPC1 prom act inactive, SMN2 splice enh inactive and ELG1 genotoxic inactive.
`C=CCc1ccccc1OCc1nc2ccccc2n1CC` gave FLuc counter inconclusive and SMN2 splice enh inactive.
Cc1ccccc1NC(=O)/C=C/c1cccs1 was read as FLuc counter inconclusive, Rab9 prom act 4.5µM, NPC1 prom act inconclusive, SMN2 splice enh 13µM and ELG1 genotoxic inconclusive.
For CN(C(=O)COC(=O)C1CSC2(C)CCC(=O)N12)c1ccccc1 (configuration not stated) the results were FLuc counter inactive, Rab9 prom act inactive, NPC1 prom act inactive and ELG1 genotoxic inactive.
CC(C)Cc1cc(C(=O)Nc2cc(Cl)ccc2Cl)no1 was read as FLuc counter inconclusive, Rab9 prom act inactive, NPC1 prom act inactive, SMN2 splice enh inactive and ELG1 genotoxic inactive.
For Cc1ccsc1/C=C1\CCc2ccccc2C1=O the results were FLuc counter 0.19µM, Rab9 prom act 0.794µM, NPC1 prom act inconclusive, SMN2 splice enh 10µM and ELG1 genotoxic inconclusive.
For O=c1cc(-c2ccccc2Cl)oc2cc(O)cc(O)c12 the results were FLuc counter 26.9µM, Rab9 prom act inactive, NPC1 prom act inactive, SMN2 splice enh inactive and ELG1 genotoxic inactive.
Screening COc1ccc(OCC(=O)N/N=C(\C)c2ccc(-n3ccnc3)cc2)cc1 returned FLuc counter 6.01µM, Rab9 prom act inactive, NPC1 prom act inactive, SMN2 splice enh inactive and ELG1 genotoxic inactive.
CC[N+](CC)(CC#Cc1ccccc1)CC#Cc1ccccc1 was read as FLuc counter inactive, Rab9 prom act inactive, NPC1 prom act inactive and ELG1 genotoxic inactive.
`COC(=O)C(CCSC)NC(=O)CNS(=O)(=O)c1ccc(F)cc1` (configuration not stated) gave FLuc counter inactive, Rab9 prom act inactive, NPC1 prom act inactive, SMN2 splice enh inactive and ELG1 genotoxic inactive.
Screening CC(NC(=O)c1ccc(NC(=O)c2nsc3ccccc23)cc1)c1ccccc1 (configuration not stated) returned FLuc counter 3µM.
For N/N=C(/Cc1nc2ccccc2[nH]1)c1ccc([N+](=O)[O-])cc1 the results were FLuc counter 12µM, Rab9 prom act inactive, NPC1 prom act inactive, SMN2 splice enh inconclusive and ELG1 genotoxic inactive.
For O=C(Oc1cccc(Oc2ccccc2)c1)N1CCOCC1 the results were FLuc counter inactive, Rab9 prom act inactive, NPC1 prom act inactive, SMN2 splice enh inactive and ELG1 genotoxic inactive.
CSc1ccc(C(=O)C2CCCN(C(=O)CCc3cnn(C)c3)C2)cc1 (configuration not stated) was read as FLuc counter inactive, Rab9 prom act inactive, NPC1 prom act inactive and ELG1 genotoxic inactive.
Cc1cccc(N(C(=O)CCC(=O)Nc2ccccn2)C(C(=O)NC(C)C)c2ccc(F)cc2)c1 (configuration not stated) was read as FLuc counter inactive, Rab9 prom act inactive, NPC1 prom act inactive and ELG1 genotoxic inactive.
`CCOc1ccc(-c2nc(-c3cccnc3)no2)cc1` gave FLuc counter 0.95µM, Rab9 prom act 0.56µM, NPC1 prom act 0.63µM, SMN2 splice enh 1µM and ELG1 genotoxic inconclusive.
For COc1ccc(/C=C2/N=C3CCCCCN3C2=O)cc1 the results were FLuc counter 16.9µM, Rab9 prom act inactive, NPC1 prom act inactive, SMN2 splice enh inactive and ELG1 genotoxic inconclusive.
For O=C(CSc1nnc2ccccn12)c1ccc(OC(F)F)cc1OC(F)F the results were FLuc counter inactive, Rab9 prom act inactive, NPC1 prom act inactive, SMN2 splice enh inactive and ELG1 genotoxic inactive.
Screening CCN(CC)C(=O)COc1ccc2c(-c3ccccc3)cc(=O)oc2c1 returned FLuc counter inactive, Rab9 prom act inactive, NPC1 prom act inactive and ELG1 genotoxic inactive.
Screening Clc1c2c(nc3ccccc13)CCC2 returned FLuc counter inconclusive, Rab9 prom act inactive, NPC1 prom act inactive and ELG1 genotoxic inactive.
Screening O=C(Nc1ccc(N2CCOCC2)c([N+](=O)[O-])c1)c1ccco1 returned FLuc counter 17µM, Rab9 prom act inconclusive, NPC1 prom act inactive, SMN2 splice enh 13µM and ELG1 genotoxic inactive.
O=C(O)c1cc(NC(=O)c2ccc(Br)cc2)cc(NC(=O)c2ccc(Br)cc2)c1 was read as FLuc counter 21.3µM, Rab9 prom act inactive, NPC1 prom act inactive and ELG1 genotoxic inactive.
Cc1ccnc(NC(=O)c2ccc(Cl)c(S(=O)(=O)N3CCCCC3)c2)c1 was read as Rab9 prom act inactive, NPC1 prom act inactive and ELG1 genotoxic inactive.
For COc1ccccc1NC(=O)C1=C(C)Nc2ncnn2C1c1ccccc1C(=O)O (configuration not stated) the results were FLuc counter inactive and SMN2 splice enh inactive.
For COc1ccc(S(=O)(=O)NC2CCc3ccccc32)cc1OC (configuration not stated) the results were FLuc counter inactive, Rab9 prom act inactive, NPC1 prom act inactive and ELG1 genotoxic inactive.
`CC(C)=CC(=O)Nc1ccc(S(=O)(=O)Nc2onc(C)c2C)cc1` gave FLuc counter inactive, Rab9 prom act inactive, NPC1 prom act inactive and ELG1 genotoxic inactive.
Screening Cc1ccc(C(=O)CSc2nnc3ccccn23)c(C)c1 returned FLuc counter 2.69µM, Rab9 prom act 0.794µM, NPC1 prom act 2µM, SMN2 splice enh 10µM and ELG1 genotoxic 4.61µM.
Screening CCOc1ccc(S(=O)(=O)Nc2nc3ccccc3nc2Nc2ccc(N3CCOCC3)cc2)cc1 returned FLuc counter 11µM, Rab9 prom act inactive, NPC1 prom act inactive, SMN2 splice enh inactive and ELG1 genotoxic inactive.
`COc1ccc(CCN(C)C2CCCN(S(=O)(=O)c3ccccc3)C2)cc1OC` (configuration not stated) gave FLuc counter inactive, Rab9 prom act inactive, NPC1 prom act inactive and ELG1 genotoxic inactive.
`Cc1ccc(NC(=O)N(Cc2cn(C)c3ccccc23)C2CCCCC2)cc1C` gave FLuc counter inconclusive and SMN2 splice enh inactive.
Screening Cc1cc(C(=O)NNC(=S)NC(=O)/C=C/c2ccccc2Cl)n[nH]1 returned FLuc counter 24µM, Rab9 prom act inactive, NPC1 prom act inactive, SMN2 splice enh inactive and ELG1 genotoxic inactive.
For CCOc1ccc2cc(C#N)c(SCC(=O)N3CCOCC3)nc2c1 the results were FLuc counter inconclusive, Rab9 prom act 4µM, NPC1 prom act 4µM, SMN2 splice enh inactive and ELG1 genotoxic 2.6µM.
Screening Cc1cc(Cl)c2oc(C(=O)N(C)Cc3ccon3)c(C)c2c1 returned FLuc counter 13µM, Rab9 prom act 2.8µM, NPC1 prom act 4µM and ELG1 genotoxic 18µM.
Screening O=C(N/N=C\c1cccc(Cl)c1)c1ccc(Cn2cc(Br)c([N+](=O)[O-])n2)o1 returned FLuc counter 5.4µM, Rab9 prom act inactive, NPC1 prom act inactive, SMN2 splice enh inactive and ELG1 genotoxic inactive.
